Assay results taken from paper PMC5540273 (PLoS ONE, 2017).

Tests used:
Conditions in all cases: concentration: 1 μM,replicates: in singlicate; n = 1
[1] = test system: TYK2(JH2domain-pseudokinase)
TYRO3 = test system: TYRO3
ULK1 = test system: ULK1
ULK2 = test system: ULK2
ULK3 = test system: ULK3
VEGFR2 = test system: T1, VEGFR2
T1 construct: gene KDR

VPS34 = test system: T2, VPS34
T2 construct: gene PIK3C3

VRK2 = test system: VRK2
WEE1 = test system: WEE1
WEE2 = test system: WEE2
WNK1 = test system: WNK1
WNK2 = test system: WNK2
WNK3 = test system: WNK3
WNK4 = test system: WNK4
YANK1 = test system: T3, YANK1
T3 construct: gene STK32A

YANK2 = test system: T4, YANK2
T4 construct: gene STK32B

YANK3 = test system: T5, YANK3
T5 construct: gene STK32C

YES = test system: T6, YES
T6 construct: gene YES1

YSK1 = test system: T7, YSK1
T7 construct: gene STK25

YSK4 = test system: T8, YSK4
T8 construct: gene MAP3K19
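Also: KINOMEscan kinase panel screen.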

Compound	%Inh [1] [%]	%Inh (TYRO3) [%]	%Inh (ULK1) [%]	%Inh (ULK2) [%]	%Inh (ULK3) [%]	%Inh (VEGFR2) [%]	%Inh (VPS34) [%]	%Inh (VRK2) [%]	%Inh (WEE1) [%]	%Inh (WEE2) [%]	%Inh (WNK1) [%]	%Inh (WNK2) [%]	%Inh (WNK3) [%]	%Inh (WNK4) [%]	%Inh (YANK1) [%]	%Inh (YANK2) [%]	%Inh (YANK3) [%]	%Inh (YES) [%]	%Inh (YSK1) [%]	%Inh (YSK4) [%]
CC(=O)Nc1nc2cnc(Nc3cc(NC(=O)c4cccc(CC(C)(C)C#N)c4)ccc3C)nc2s1	28	0	30	0	11	63	11	0	0	15	0	47	0	26	1	12	9	17	0	40
Cn1ccc2ncnc(Oc3ccc(NC(=O)Nc4cncc(C(F)(F)F)c4)c(Cl)c3)c21	0	0	0	0	99.9	98.5	0	0	0	7	0	0	0	0	0	2	25	0	0	17
COc1cc(Nc2nccc(N3CCC(NC(=O)c4cccc(C#N)c4)C3)n2)cc(OC)c1OC (stereo not shown) [GSK1379751]	55	0	12	0	96.7	0	0	0	0	0	13	19	37	39	0	0	0	20	3	39
CSc1nccc(-c2c(-c3ccc(F)cc3)ncn2CCCN2CCOCC2)n1.Cl [SB-217146]	22	0	12	36	14	7	16	30	0	1	21	0	0	0	0	0	0	0	0	25
Cn1ccc2ncnc(Oc3ccc(NC(=O)Nc4ccnc(C(F)(F)F)c4)c(Cl)c3)c21	0	0	0	0	0	98.5	0	0	0	30	0	0	0	0	0	0	0	0	0	14
CCOC(=O)N1CCC(n2cnc(-c3ccc(F)cc3)c2-c2ccnc(N)n2)CC1 [SB-219952]	67	20	4	26	8	3	35	27	0	0	28	72	45	0	15	15	0	10	0	9
C[C@@H](Oc1cc(-n2cnc3ccc(-c4ccncc4)cc32)sc1C(N)=O)c1ccccc1Cl [GSK483724]	42	0	6	0	7	8	96.4	0	46	1	46	63	79	51	18	1	28	16	2	68
C[C@@H](Oc1cc(-n2cnc3cc(-c4ccncc4)ccc32)sc1C(N)=O)c1ccccc1Cl [GSK479719]	46	15	32	3	18	40	32	0	1	0	32	76	90.2	2	7	0	26	44	0	97.5
Cc1ccc(C(=O)Nc2ccc(Oc3ccc4nc(NC(=O)C5CC5)cn4c3)c(F)c2)c(=O)n1-c1ccccc1	0	81	0	0	7	99.1	43	0	0	0	0	0	0	0	0	0	0	71	0	0
O=c1[nH]cc(-c2ccc(O)cc2)c2sc(-c3ccncc3)cc12 [GSK1033723]	16	8	8	2	6	0	0	0	3	0	1	26	18	10	10	0	14	5	0	98.8
O=C(NOCC1CC1)c1cc(Br)c(F)c(F)c1Nc1ccc(I)cc1Cl	0	0	0	0	10	0	0	0	0	0	0	0	0	16	0	0	2	0	0	0
Cc1ccc(Nc2ccnc(Nc3ccc4c(c3)CS(=O)(=O)C4)n2)cc1O.Cl [GW579362]	99.5	79	55	2	99.5	93.6	76	0	50	98.3	0	33	33	9	26	0	0	81	39	99.1
Cc1ccc2c(-c3ccnc(Nc4ccc(C(F)(F)F)cc4)n3)cnn2n1 [GW819776]	69	0	0	0	21	0	48	31	6	0	3	0	0	0	0	0	0	0	0	43
Cn1ccc2ncnc(Oc3ccc(NC(=O)Nc4cccc(C(F)(F)F)c4)c(Cl)c3)c21	0	0	0	0	1	98.2	0	0	3	9	0	0	0	0	0	0	13	0	0	77
CN1CCN(CCNc2nc3cc(Oc4ccc(NC(=O)Nc5cc(C(F)(F)F)ccc5F)cc4)ccc3[nH]2)CC1.Cl.Cl [GW768504]	0	0	0	0	0	58	17	0	8	2	0	0	0	0	0	0	4	0	9	10
O=C(Nc1n[nH]c2cc(-c3ccco3)ccc12)C1CC1 [SB-737447]	0	0	11	0	20	6	16	0	0	2	0	0	0	0	0	0	0	0	0	96.2
CCn1c(-c2nonc2N)nc2cncc(Br)c21 [SB-738004]	18	0	14	13	3	37	36	35	13	0	0	8	31	39	0	7	8	0	0	99.7
CS(=O)c1ccc(-c2coc3ccc(-c4n[nH]c(=O)o4)cc23)cc1 (stereo not shown)	47	0	35	0	0	17	94.3	0	2	16	0	0	0	0	9	10	0	0	7	55
Cc1ccc(CC(=O)N2CCc3cc(-c4cn(C)c5ncnc(N)c45)ccc32)cc1 [GSK2634758]	17	0	11	35	6	0	0	19	0	0	12	0	53	17	15	0	10	25	26	50
COc1cccc(OC)c1C(=O)Nc1cccc(-c2nn3ccccc3c2-c2ccnc(Nc3cccc(F)c3)n2)c1 [GSK361065]	0	79	0	13	0	18	0	0	9	12	0	0	0	0	0	11	0	36	1	0
COc1cc2nccc(Nc3ccc(Oc4ccccc4)cc3)c2cc1OC.Cl [GI261656]	12	0	0	0	0	23	10	5	0	0	0	0	42	28	7	0	0	79	0	0

Compound	%Inh [1] [%]	%Inh (TYRO3) [%]	%Inh (ULK1) [%]	%Inh (ULK2) [%]	%Inh (ULK3) [%]	%Inh (VEGFR2) [%]	%Inh (VPS34) [%]	%Inh (VRK2) [%]	%Inh (WEE1) [%]	%Inh (WEE2) [%]	%Inh (WNK1) [%]	%Inh (WNK2) [%]	%Inh (WNK3) [%]	%Inh (WNK4) [%]	%Inh (YANK1) [%]	%Inh (YANK2) [%]	%Inh (YANK3) [%]	%Inh (YES) [%]	%Inh (YSK1) [%]	%Inh (YSK4) [%]
CN1CCN(CCCNc2nccc(-c3c(-c4ccc(F)cc4)nn4cc(C(N)=O)ccc34)n2)CC1 [GW622475]	40	0	8	0	0	9	19	0	2	0	9	8	20	14	20	17	16	24	22	14
C[C@@H]1CNc2c(sc3ccc4nc(-c5ccc(O)cc5)ccc4c23)C(=O)N1	23	0	38	63	24	11	9	17	17	0	0	2	0	11	0	9	1	0	0	46
Cc1ccn2nc(-c3ccc(F)cc3)c(-c3ccncc3)c2c1.Cl [GW457859]	25	0	0	0	0	19	51	0	7	0	0	5	30	55	91.9	13	0	5	15	0
OCCn1cc(-c2cnc3nnn(Cc4ccc5ncccc5c4)c3n2)cn1	0	0	0	0	0	0	17	0	0	0	0	0	0	0	3	0	0	0	0	0
CC(=O)Nc1ccc(-c2cc3ncnc(SCC(=O)O)c3s2)cc1	0	0	10	13	15	27	0	0	0	4	2	0	0	2	0	0	26	0	11	50
CC(C)c1nc(-c2cccc(NS(=O)(=O)c3ccccc3)c2)c(-c2ccnc(Nc3ccc4c(c3)CN(C)CC4)n2)s1 [GSK1649598]	28	79	42	67	48	90.1	0	0	0	0	8	0	12	0	20	28	11	99.7	56	55
C[C@@H](Oc1cc(-n2cnc3cc(-c4cnn(C)c4)ccc32)sc1C(N)=O)c1ccccc1Cl [GSK580432]	0	11	14	10	11	61	74	0	26	5	62	91.4	97.4	33	25	0	13	73	31	97.8
Nc1nccc(-c2ccc3c(N)n[nH]c3c2)n1 [GSK1034945]	52	0	41	13	4	0	0	0	35	0	6	0	3	0	21	0	9	0	17	72
Cc1n[nH]c2cc(Nc3ccnc(Nc4cccc(CN5CCOCC5)c4)n3)ccc12 [GW682569]	99.2	0	1	0	55	45	18	27	10	0	8	19	21	32	9	0	3	22	10	90
CNC(=O)c1ccccc1Nc1nc(Nc2cccc(CS(C)(=O)=O)c2)ncc1C.O=CO [GSK1520489]	98.9	72	98.6	65	99.9	96.3	77	36	98.1	99.9	9	79	65	29	44	0	0	99.8	45	99.8
Cc1cccc(-c2nc(Nc3ccncc3)c3sccc3n2)n1 [GW869641]	75	0	43	29	45	35	32	39	20	11	27	0	21	17	20	14	0	0	0	41
COc1cccc(C2=C(Nc3cccc(Cl)c3)C(=O)NC2=O)c1 [SB-341556]	46	21	42	7	12	0	0	0	5	0	20	29	19	0	5	0	11	17	0	38
Cn1ccc2ncnc(Oc3ccc(NC(=O)Nc4cnn(C(C)(C)C)c4)c(Cl)c3)c21	3	0	0	7	0	99.1	16	0	0	5	62	0	0	3	1	11	9	0	8	34
Cn1ccc2ncnc(Oc3ccc(NC(=O)Nc4cc(C(C)(C)C)on4)c(Cl)c3)c21	26	28	8	11	16	97.5	16	19	0	23	0	20	0	0	0	5	0	3	0	99.5
CC(=O)c1c(-c2ccncc2)[nH]c(-c2ccncc2)c1C [GW493036]	90	0	3	0	10	0	50	55	17	0	14	0	50	62	0	0	9	17	0	78
O=C(NCC1CC1)c1ccc(-c2cc(C(=O)NC3CC3)ccc2F)cc1 [GW810445]	2	0	1	0	3	0	16	19	0	0	0	24	11	10	0	0	0	0	3	6
Cn1ccc2ncnc(Oc3ccc(NC(=O)Nc4cccc(C(F)(F)F)c4)c(F)c3)c21	0	3	0	0	0	99.1	0	0	43	0	0	0	0	7	0	0	1	0	0	68
COc1cccc(CNC(=O)NC2CCN(c3ccnc(Nc4cc(OC)c(OC)c(OC)c4)n3)C2)c1 (stereo not shown) [GSK1379765]	43	0	0	0	90	13	0	0	30	9	4	33	34	43	0	0	7	7	0	37
CC(C(=O)NC1CCN(c2ccnc(Nc3ccc(F)cc3)n2)C1)c1ccc(Cl)cc1 (stereo not shown) [GSK1379713]	0	0	7	0	2	3	4	0	6	13	1	0	73	0	0	0	0	0	0	0
Cc1cccc2c(-c3ccncc3)c(-c3ccc(F)cc3)nn12.Cl [GW461487]	0	0	0	0	1	0	18	0	8	11	0	0	13	0	27	8	22	11	11	0
